Our source for the outcome and AC50 values is PubChem BioAssay (EPA / NIEHS).

Usually AC50 stands for the midpoint of the concentration-response curve, whichever way the signal moves.

Assay [1] in a line: ATG_CRE_CIS: Attagene CIS-FACTORIAL HepG2 Assay for human cAMP Responsive Element (CRE) binding protein 3 (AID 2282926). The conditions noted are these: HepG2 CRE cis-reporter, Attagene multiplexed mRNA; actives raise or lower the signal. The method in brief: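 Induced reporter mRNA from a CRE cis element, measured in HepG2 among many multiplexed units at 24 h. Detection used RT-PCR plus capillary electrophoresis of fluorescent fragments; DMSO served as negative control.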

Assay [2] has as its target CCAAT/enhancer-binding protein beta (Homo sapiens) (UniProt P17676). Kind of assay: ATG_C_EBP_CIS: Attagene CIS-FACTORIAL HepG2 Assay for human CCAAT/Enhancer Binding Protein (C/EBP) beta (AID 2282927). The note with it: HepG2 Attagene cis-factorial transcription factor reporter; actives raise or lower the signal. The method, boiled down: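 HepG2 transiently transfected with multiplexed reporter units under cis-regulatory promoters reporting endogenous C/EBPb activity. After 24 h exposure, reporter mRNA assayed by RT-PCR, fluorescent labelling, HpaI digestion and capillary electrophoresis; bidirectional fitting versus DMSO.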

Assay [3] can be described thus: ATG_CMV_CIS: Attagene CIS-FACTORIAL HepG2 Assay for human CMV (Internal Marker) (AID 2282928).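 Further: endpoint acts as a background internal control marker rather than a target.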 The conditions noted are these: HepG2 CMV promoter reporter, transcription factor profiling; actives raise or lower the signal. The method, boiled down:
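Fluorescence intensity of RT-PCR-derived reporter fragments, resolved by capillary electrophoresis, gives the signal. HepG2 liver cells bearing transfected cis-element reporters were treated 24 h; activity in either direction was fit relative to DMSO-treated controls.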

Assay [4] in a line: ATG_DR4_LXR_CIS: Attagene CIS-FACTORIAL HepG2 Assay for human Liver X Receptor (LXR), DR4 submotif (AID 2282929). The conditions noted are these: HepG2 Attagene DR4 cis-reporter, mRNA transcription; actives raise or lower the signal. The method in brief:
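Fluorescence intensity of labelled reporter cDNA fragments, separated by capillary electrophoresis, gives the signal. HepG2 cells bearing cis-regulated reporter constructs were treated 24 h; activity fitted bidirectionally relative to DMSO negative control.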

The target in assay [5] is Aryl hydrocarbon receptor (Homo sapiens) (UniProt P35869). Kind of assay: ATG_Ahr_CIS: Attagene CIS-FACTORIAL HepG2 Assay for human Aryl Hydrocarbon Receptor (Ahr) (AID 2282930). The conditions noted are these: HepG2 AhR cis-factorial reporter transcription; actives raise or lower the signal. The method, boiled down:
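HepG2 cells transiently transfected with cis-element-driven multiplexed reporter units; endogenous AhR activity read as reporter mRNA 24 h after dosing, via RT-PCR, 6-FAM labelling, HpaI digestion and capillary electrophoresis. Bidirectional fit relative to DMSO.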

Assay [6] can be described thus: ATG_AP_1_CIS: Attagene CIS-FACTORIAL HepG2 Assay for human Activator Protein 1 (AP-1) (AID 2282931). The conditions noted are these: HepG2 Attagene cis-factorial AP-1 reporter mRNA; actives raise or lower the signal. The method in brief:
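Multiplexed HepG2 reporter assay, 24 h dosing. mRNA induction detected by RT-PCR plus capillary electrophoresis. Activity fitted in both directions against DMSO.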

The nature of assay [7]: ATG_BRE_CIS: Attagene CIS-FACTORIAL HepG2 Assay for human Bone Morphogenetic Protein (BMP) Response Element (BRE) (AID 2282933). The conditions noted are these: HepG2 BMP response element reporter, Attagene transcription factor profiling; actives raise or lower the signal. The method in brief:
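A HepG2 multiplex reporter system measured inducible reporter mRNA 24 h post-dosing. Detection: RT-PCR, 6-FAM primer extension, HpaI digestion, capillary electrophoresis. Activity fitted bidirectionally relative to DMSO.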

For assay [8], the target named is Transcription factor E2F1 (Homo sapiens) (UniProt Q01094). Kind of assay: ATG_E2F_CIS: Attagene CIS-FACTORIAL HepG2 Assay for human E2F Transcription Factor 1 (AID 2282935). The note with it: HepG2 Attagene cis-reporter, E2F reporter RNA transcripts; actives raise or lower the signal. The method, boiled down: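 Transient MRTU transfection of HepG2; 24 h compound exposure; RNA → oligo(dT) RT → PCR → FAM label → HpaI cut → CE fluorescence. Gain/loss of signal fit against DMSO.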
Sequence of Transcription factor E2F1 (Homo sapiens) (Q01094 whole entry, looked up): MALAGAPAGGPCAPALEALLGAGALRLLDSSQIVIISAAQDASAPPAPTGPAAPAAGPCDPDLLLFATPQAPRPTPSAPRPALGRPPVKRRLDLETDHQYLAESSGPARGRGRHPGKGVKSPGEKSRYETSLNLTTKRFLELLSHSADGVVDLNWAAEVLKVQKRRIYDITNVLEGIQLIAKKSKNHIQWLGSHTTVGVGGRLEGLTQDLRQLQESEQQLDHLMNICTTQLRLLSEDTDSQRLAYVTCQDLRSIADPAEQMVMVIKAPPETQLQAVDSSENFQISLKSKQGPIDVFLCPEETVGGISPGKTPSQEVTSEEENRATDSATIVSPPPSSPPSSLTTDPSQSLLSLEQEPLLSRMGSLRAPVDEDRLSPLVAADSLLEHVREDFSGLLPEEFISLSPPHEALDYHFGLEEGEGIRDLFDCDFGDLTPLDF

A short description of assay [9]: ATG_AP_2_CIS: Attagene CIS-FACTORIAL HepG2 Assay for human Activator Protein 2 (AP-2) (AID 2282932). The note with it: HepG2 AP-2 cis-reporter, Attagene transcription factor profiling; actives raise or lower the signal. The method, boiled down:
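Read-out: fluorescent reporter mRNA via RT-PCR and capillary electrophoresis, 24 h post-dose in transiently transfected HepG2. Endogenous factors drive cis-promoter reporters; gain or loss of signal fitted bidirectionally against DMSO.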

Assay [10] deals with Retinoic acid receptor alpha (Homo sapiens) (UniProt P10276). Put plainly: ATG_DR5_RAR_CIS: Attagene CIS-FACTORIAL HepG2 Assay for human Retinoic Acid Receptor Alpha (RARE), DR5 submotif (AID 2282934). The conditions noted are these: HepG2 Attagene cis-factorial RARE DR5 reporter, mRNA; actives raise or lower the signal. The method in brief: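 HepG2 cells transiently transfected with multiplexed reporter units; DR5 cis-element drives reporter through endogenous transcription factors. After 24 h dosing, reporter mRNA quantified by RT-PCR, fluorescent labeling, HpaI digestion and capillary electrophoresis; bidirectional fitting versus DMSO.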
Sequence of Retinoic acid receptor alpha (Homo sapiens) (P10276 whole entry, looked up): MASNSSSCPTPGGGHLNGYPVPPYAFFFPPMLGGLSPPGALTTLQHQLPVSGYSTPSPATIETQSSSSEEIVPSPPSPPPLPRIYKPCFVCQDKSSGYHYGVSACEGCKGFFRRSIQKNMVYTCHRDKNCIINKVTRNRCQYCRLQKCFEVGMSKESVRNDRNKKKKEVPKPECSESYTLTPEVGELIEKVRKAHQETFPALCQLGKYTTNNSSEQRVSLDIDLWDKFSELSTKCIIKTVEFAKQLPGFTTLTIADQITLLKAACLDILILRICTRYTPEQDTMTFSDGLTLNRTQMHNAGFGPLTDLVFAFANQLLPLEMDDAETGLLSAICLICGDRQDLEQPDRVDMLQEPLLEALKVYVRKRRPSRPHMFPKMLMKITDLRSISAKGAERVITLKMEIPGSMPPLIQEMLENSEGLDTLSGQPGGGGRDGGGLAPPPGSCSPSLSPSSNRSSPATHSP

SMILES strings stand for the structures. Activity calls are given as the source filed them. How the source made its calls: active means hit-call score of the fitted dose curve at least 0.9, where 1 is the maximum; inactive means score below 0.9.

Sequence of Aryl hydrocarbon receptor (Homo sapiens) (P35869 whole entry, looked up): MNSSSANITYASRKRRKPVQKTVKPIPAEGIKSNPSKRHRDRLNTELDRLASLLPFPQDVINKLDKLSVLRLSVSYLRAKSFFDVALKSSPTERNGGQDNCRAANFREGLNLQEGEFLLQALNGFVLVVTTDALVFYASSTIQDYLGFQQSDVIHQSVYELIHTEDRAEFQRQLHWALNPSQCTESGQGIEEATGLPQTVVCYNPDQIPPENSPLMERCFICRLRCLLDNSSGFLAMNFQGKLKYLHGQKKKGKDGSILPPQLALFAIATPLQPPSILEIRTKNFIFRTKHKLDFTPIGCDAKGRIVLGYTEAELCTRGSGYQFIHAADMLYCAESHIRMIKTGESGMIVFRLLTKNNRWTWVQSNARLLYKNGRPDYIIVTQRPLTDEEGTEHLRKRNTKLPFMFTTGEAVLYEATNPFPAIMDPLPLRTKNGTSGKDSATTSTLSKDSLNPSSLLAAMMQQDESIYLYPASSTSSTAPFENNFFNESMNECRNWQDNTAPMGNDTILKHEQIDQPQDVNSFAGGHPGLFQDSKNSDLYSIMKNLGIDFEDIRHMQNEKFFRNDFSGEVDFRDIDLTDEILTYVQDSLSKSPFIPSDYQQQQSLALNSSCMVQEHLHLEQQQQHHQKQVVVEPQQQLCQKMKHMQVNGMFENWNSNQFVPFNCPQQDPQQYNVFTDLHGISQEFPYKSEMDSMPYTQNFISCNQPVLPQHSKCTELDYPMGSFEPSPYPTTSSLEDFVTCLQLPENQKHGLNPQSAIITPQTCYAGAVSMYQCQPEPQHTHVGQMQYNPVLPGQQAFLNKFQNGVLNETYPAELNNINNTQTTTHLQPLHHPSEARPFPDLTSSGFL
Sequence of CCAAT/enhancer-binding protein beta (Homo sapiens) (P17676 whole entry, looked up): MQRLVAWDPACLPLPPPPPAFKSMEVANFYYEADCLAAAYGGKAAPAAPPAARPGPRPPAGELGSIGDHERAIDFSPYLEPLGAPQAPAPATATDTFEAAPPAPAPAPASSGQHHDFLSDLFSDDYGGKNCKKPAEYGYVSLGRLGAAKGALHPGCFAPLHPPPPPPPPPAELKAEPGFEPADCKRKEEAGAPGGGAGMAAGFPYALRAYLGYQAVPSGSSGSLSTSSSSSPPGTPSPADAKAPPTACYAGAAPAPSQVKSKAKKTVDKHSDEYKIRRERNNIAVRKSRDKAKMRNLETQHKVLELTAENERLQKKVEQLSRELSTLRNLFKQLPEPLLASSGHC

`S=C(S)NCCNC(=S)S`: the outcome in [1], in assay [2], in assay [3], in assay [4], in assay [5] and in assay [6] was inactive. Also, the compound was classed as inactive in assay [7] and in [8].
Take `CC(C)=CCC[C@](C)(O)[C@@H]1CC=C(C)CC1`: the compound was called inactive in [1], in assay [2], in assay [4], in assay [5], in [9] and in assay [7]. The compound was classed as inactive in [10] and in assay [8]. Also, in assay [3], the AC50 was 49.5 µM (active).
For `CCCCCCOC(=O)CC`, the compound was called inactive in [1], in assay [2], in assay [3], in [4], in assay [5] and in [9]. For the same compound, the result in assay [7] and in assay [8] was inactive.
For the compound `CCOC(=S)SSC(=S)OCC`, the compound was called inactive in [1], in assay [2], in assay [3], in [4], in assay [5] and in [6]. Also, the outcome in [8] was inactive.
Turning to `CNCCO`, the outcome in [1], in [2], in [3], in assay [4], in assay [5] and in assay [9] was inactive. The call in assay [7] and in assay [8] was inactive.
On to `Cc1ccc(O)c(C(C)(C)C)c1`, for which the compound was classed as inactive in [1], in assay [2], in [3], in assay [5] and in assay [8]. The AC50 in [4] and in [6] was 100 µM (active) each time.
Regarding `CCc1ccc(C=O)cc1`, the result in assay [1], in assay [2], in assay [3], in assay [4], in assay [5] and in [9] was inactive. Moreover, the result in [7] and in [8] was inactive.
Turning to `COC(=O)Cc1cccc2ccccc12`, the compound was called inactive in assay [1], in assay [2], in assay [3], in assay [4], in assay [5] and in assay [9]. Moreover, the outcome in assay [7] and in [8] was inactive.
`CCC(O)CO` (stereo unspecified): the outcome in assay [1], in assay [2], in [3], in assay [4], in assay [5] and in assay [9] was inactive. For the same compound, the result in assay [7] and in assay [8] was inactive.
In the case of `C=C(C)C(=O)O[C@H]1C[C@@H]2CC[C@@]1(C)C2(C)C`, the result in assay [1], in [2], in assay [9] and in [7] was inactive. Moreover, the AC50 in [3] was 148 µM (active); in [4] it was 26.7 µM (active); in assay [5], 137 µM (active); in [8], 100 µM (active).
`O=C(Cl)c1cccc(C(=O)Cl)c1`: the compound was classed as inactive in assay [1], in [2], in [3], in assay [4], in assay [5] and in assay [9]. Further, the compound was classed as inactive in assay [8].
Regarding `O=C1CCc2ccccc2O1`, the outcome in assay [1], in [2], in assay [3], in [4], in assay [5] and in [9] was inactive. In addition, the compound was classed as inactive in assay [8].
As to `NC(=O)c1ccccc1Cl`, the values for the half-maximal activity concentration (AC50) in assay [1] and in assay [9] were 61.2 µM (active) and 76.4 µM (active), respectively. In addition, the result in assay [2], in assay [3], in [4], in assay [5], in assay [7] and in assay [8] was inactive.
Turning to `CCCCCCCCCCCCSC`, the result in [1], in assay [2], in [4], in assay [5], in assay [6] and in [7] was inactive. In addition, the outcome in [8] was inactive. Besides, the concentration at half-maximal activity (AC50) in assay [3] was 100 µM (active).
Regarding `CCCCCCC#CC(=O)OC`, the compound was classed as inactive in assay [1], in [2], in assay [3], in [4], in [5] and in assay [9]. For the same compound, the compound was called inactive in assay [7] and in [8].
As to `CC(C=O)Cc1ccc(C(C)C)cc1` (stereo unspecified), the compound was called inactive in assay [1], in assay [2], in assay [3], in assay [4], in [5] and in assay [9]. Further, the call in [7] and in assay [8] was inactive.
Turning to `CCC/C=C/C=O`, the result in assay [1], in [2], in [3], in [4], in assay [5] and in assay [9] was inactive. The compound was classed as inactive in [7] and in [8].
Take `O=[N+]([O-])c1ccc(Nc2ccc(Nc3ccccc3)c(S(=O)(=O)O)c2)c([N+](=O)[O-])c1`: the call in assay [1], in assay [2], in assay [3], in assay [7] and in [8] was inactive. Also, the concentration at half-maximal activity (AC50) was 100 µM (active) in assay [4], 31.9 µM (active) in [5] and 147 µM (active) in assay [6].
For `O=C(O)CCCCC1CCSS1` (stereo unspecified), the compound was classed as inactive in assay [1], in assay [2], in [3], in assay [4], in [5] and in assay [9]. For the same compound, the compound was called inactive in [7] and in assay [8].
Consider `CCCc1ccccc1O`, for which the compound was called inactive in [1], in assay [2], in assay [3], in assay [4], in assay [7] and in assay [8]. Also, the AC50 in assay [5] is 23.9 µM (active).
Take `CCn1c2ccccc2c2cc(N)ccc21`: the call in [1], in assay [2], in assay [4], in assay [9] and in [8] was inactive. The AC50 in assay [3] is 31.7 µM (active); in [5], 5.05 µM (active); in [7], 100 µM (active).
For `OCCOCCOCCOCCO`, the result in [1], in assay [2], in assay [3], in assay [4], in [9] and in assay [7] was inactive. Further, in [8], the compound was called inactive. Also, the AC50 in assay [5] was 40.5 µM (active).
`CC(C)(CO)[N+](=O)[O-]`: the compound was classed as inactive in assay [1], in assay [2], in assay [3], in assay [4], in assay [9] and in assay [7]. In addition, the outcome in assay [8] was inactive.
Turning to `O=C(O)Cc1cccc2ccccc12`, the outcome in [1], in [2], in assay [3], in assay [4], in assay [6] and in assay [9] was inactive. For the same compound, the compound was classed as inactive in assay [7] and in assay [8].
Turning to `CC(C)=CCC/C(C)=C/COC=O`, the outcome in assay [1], in assay [2], in assay [3], in assay [4], in [6] and in assay [9] was inactive. The compound was classed as inactive in assay [7], in assay [10] and in assay [8].
In the case of `C[Si](O[Si](C)(C)C)O[Si](C)(C)C`, the compound was classed as inactive in assay [1], in assay [2], in assay [3], in [4], in assay [6] and in assay [9]. Besides, the compound was classed as inactive in assay [7] and in assay [8].
In the case of `c1ccc2[nH]ccc2c1`, the outcome in [1], in assay [2], in [3], in [4], in assay [6] and in [9] was inactive. In addition, the compound was called inactive in assay [7] and in [8].
Consider `CC(CN1c2ccccc2Sc2ccccc21)N(C)C` (stereo unspecified), for which the outcome in assay [1], in [2], in [3], in assay [7] and in assay [10] was inactive. In addition, the half-maximal activity concentration (AC50) in [4] is 33.4 µM (active); in assay [9], 40.6 µM (active); in assay [8] it was 33.4 µM (active).
For the compound `CC(C)=CCO`, the call in assay [1], in assay [2], in assay [3], in assay [4], in [6] and in assay [9] was inactive. Further, the call in [7] and in assay [8] was inactive.
As to `Sc1nc(S)nc(S)n1`, the result in assay [1], in assay [2], in assay [3], in [4], in [6] and in assay [9] was inactive. Also, the compound was called inactive in assay [7] and in assay [8].
